# Legend:
# [1] = test system: Epidermal growth factor receptor (Homo sapiens), P00533 [T790M]; conditions: at 1 µM
# [2] = test system: Epidermal growth factor receptor (Homo sapiens), P00533 [L858R,T790M]; conditions: at 0.1 µM
# [3] = test system: Epidermal growth factor receptor (Homo sapiens), P00533 [L858R,T790M]; conditions: at 1 µM
# [4] = target: Ephrin type-A receptor 2 (Homo sapiens) (UniProt P29317); conditions: at 0.1 µM
# [5] = target: Ephrin type-A receptor 2 (Homo sapiens) (UniProt P29317); conditions: at 1 µM
# [6] = target: T1, Ephrin type-A receptor 3 (Homo sapiens) (UniProt P29320); conditions: at 0.1 µM
# T1 sequence (whole entry): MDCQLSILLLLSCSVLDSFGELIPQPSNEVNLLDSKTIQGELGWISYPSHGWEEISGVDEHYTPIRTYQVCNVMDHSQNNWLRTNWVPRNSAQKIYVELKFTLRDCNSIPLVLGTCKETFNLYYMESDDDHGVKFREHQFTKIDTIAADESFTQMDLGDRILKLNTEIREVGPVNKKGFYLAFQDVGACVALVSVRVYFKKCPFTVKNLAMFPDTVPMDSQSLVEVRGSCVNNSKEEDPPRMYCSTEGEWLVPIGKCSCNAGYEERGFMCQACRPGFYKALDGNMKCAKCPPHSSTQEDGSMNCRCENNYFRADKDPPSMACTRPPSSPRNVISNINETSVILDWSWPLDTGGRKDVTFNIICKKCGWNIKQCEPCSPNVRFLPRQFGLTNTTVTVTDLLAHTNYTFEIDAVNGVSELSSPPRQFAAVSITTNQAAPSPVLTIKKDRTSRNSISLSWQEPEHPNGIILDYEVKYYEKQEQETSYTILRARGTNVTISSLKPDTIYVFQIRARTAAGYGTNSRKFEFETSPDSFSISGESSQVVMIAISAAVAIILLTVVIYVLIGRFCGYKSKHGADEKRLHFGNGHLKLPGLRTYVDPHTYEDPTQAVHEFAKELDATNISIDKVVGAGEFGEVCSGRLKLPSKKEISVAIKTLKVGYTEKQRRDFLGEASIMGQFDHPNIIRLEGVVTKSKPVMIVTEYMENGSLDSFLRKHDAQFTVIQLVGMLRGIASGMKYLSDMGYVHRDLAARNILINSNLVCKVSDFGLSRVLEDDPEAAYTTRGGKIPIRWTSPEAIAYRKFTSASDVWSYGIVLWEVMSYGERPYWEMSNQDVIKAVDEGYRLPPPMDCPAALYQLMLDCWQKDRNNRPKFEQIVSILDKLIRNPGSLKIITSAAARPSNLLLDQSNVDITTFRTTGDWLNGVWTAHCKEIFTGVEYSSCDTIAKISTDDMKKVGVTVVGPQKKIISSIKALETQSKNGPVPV
# [7] = target: T1, Ephrin type-A receptor 3 (Homo sapiens); conditions: at 1 µM
# [8] = target: Ephrin type-A receptor 4 (Homo sapiens) (UniProt P54764); conditions: at 0.1 µM
# [9] = target: Ephrin type-A receptor 4 (Homo sapiens) (UniProt P54764); conditions: at 1 µM
# [10] = target: T2, Ephrin type-B receptor 2 (Homo sapiens) (UniProt P29323); conditions: at 0.1 µM
# T2 sequence (whole entry): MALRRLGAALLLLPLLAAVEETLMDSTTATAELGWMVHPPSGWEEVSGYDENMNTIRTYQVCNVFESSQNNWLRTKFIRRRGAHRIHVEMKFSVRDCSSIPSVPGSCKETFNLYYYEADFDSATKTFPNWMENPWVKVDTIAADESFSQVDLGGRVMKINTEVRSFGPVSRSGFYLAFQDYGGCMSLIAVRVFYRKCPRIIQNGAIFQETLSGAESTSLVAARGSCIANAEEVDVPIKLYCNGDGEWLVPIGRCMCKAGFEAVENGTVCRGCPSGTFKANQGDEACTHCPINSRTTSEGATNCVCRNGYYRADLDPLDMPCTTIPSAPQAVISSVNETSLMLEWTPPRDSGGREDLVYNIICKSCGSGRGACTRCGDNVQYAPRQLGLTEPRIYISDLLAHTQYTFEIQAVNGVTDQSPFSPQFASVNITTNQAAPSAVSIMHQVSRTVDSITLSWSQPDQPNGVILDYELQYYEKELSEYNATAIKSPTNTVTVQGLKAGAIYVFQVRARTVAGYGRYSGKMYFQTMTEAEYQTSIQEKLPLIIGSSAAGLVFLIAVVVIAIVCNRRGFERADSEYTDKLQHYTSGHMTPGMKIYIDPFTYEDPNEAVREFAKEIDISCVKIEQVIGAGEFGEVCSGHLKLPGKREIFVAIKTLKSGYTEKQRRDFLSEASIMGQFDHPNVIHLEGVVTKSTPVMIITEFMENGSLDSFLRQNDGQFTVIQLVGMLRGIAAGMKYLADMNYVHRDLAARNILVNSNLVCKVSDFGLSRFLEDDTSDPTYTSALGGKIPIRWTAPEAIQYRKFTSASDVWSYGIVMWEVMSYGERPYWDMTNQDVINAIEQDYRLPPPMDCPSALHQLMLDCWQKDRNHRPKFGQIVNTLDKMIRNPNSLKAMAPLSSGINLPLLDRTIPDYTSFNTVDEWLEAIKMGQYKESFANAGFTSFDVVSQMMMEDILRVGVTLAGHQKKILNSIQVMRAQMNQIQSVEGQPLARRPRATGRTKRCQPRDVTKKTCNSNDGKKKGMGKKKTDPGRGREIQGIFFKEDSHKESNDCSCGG
# [11] = target: T2, Ephrin type-B receptor 2 (Homo sapiens); conditions: at 1 µM
# [12] = target: T3, Ephrin type-B receptor 3 (Homo sapiens) (UniProt P54753); conditions: at 0.1 µM
# T3 sequence (whole entry): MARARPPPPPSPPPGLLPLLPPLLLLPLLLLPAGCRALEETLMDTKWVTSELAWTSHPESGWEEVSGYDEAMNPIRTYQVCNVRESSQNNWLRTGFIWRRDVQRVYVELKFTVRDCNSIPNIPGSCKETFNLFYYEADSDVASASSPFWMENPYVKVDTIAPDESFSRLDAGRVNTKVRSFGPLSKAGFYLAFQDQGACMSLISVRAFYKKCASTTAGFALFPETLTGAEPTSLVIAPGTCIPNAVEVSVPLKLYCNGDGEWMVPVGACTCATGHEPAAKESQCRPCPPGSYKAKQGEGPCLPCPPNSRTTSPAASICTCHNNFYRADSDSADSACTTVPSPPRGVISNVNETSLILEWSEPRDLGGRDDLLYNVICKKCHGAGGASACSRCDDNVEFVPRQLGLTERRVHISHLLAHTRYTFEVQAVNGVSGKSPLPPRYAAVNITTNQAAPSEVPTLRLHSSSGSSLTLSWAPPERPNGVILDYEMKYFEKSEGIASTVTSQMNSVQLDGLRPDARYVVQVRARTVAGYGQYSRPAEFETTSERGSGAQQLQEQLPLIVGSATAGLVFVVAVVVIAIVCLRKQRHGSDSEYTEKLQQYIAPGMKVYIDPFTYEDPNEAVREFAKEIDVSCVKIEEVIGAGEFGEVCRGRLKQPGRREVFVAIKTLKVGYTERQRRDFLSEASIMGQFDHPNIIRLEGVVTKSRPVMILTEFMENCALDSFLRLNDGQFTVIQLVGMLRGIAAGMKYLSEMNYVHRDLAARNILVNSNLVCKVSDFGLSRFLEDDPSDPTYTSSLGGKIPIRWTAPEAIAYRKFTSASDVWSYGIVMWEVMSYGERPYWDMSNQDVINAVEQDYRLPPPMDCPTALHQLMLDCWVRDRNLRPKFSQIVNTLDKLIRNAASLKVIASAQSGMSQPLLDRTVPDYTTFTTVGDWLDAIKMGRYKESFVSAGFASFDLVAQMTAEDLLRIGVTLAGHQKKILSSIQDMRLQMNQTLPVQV
# [13] = target: T3, Ephrin type-B receptor 3 (Homo sapiens); conditions: at 1 µM
# [14] = target: T4, Ephrin type-B receptor 4 (Homo sapiens) (UniProt P54760); conditions: at 0.1 µM
# T4 sequence (whole entry): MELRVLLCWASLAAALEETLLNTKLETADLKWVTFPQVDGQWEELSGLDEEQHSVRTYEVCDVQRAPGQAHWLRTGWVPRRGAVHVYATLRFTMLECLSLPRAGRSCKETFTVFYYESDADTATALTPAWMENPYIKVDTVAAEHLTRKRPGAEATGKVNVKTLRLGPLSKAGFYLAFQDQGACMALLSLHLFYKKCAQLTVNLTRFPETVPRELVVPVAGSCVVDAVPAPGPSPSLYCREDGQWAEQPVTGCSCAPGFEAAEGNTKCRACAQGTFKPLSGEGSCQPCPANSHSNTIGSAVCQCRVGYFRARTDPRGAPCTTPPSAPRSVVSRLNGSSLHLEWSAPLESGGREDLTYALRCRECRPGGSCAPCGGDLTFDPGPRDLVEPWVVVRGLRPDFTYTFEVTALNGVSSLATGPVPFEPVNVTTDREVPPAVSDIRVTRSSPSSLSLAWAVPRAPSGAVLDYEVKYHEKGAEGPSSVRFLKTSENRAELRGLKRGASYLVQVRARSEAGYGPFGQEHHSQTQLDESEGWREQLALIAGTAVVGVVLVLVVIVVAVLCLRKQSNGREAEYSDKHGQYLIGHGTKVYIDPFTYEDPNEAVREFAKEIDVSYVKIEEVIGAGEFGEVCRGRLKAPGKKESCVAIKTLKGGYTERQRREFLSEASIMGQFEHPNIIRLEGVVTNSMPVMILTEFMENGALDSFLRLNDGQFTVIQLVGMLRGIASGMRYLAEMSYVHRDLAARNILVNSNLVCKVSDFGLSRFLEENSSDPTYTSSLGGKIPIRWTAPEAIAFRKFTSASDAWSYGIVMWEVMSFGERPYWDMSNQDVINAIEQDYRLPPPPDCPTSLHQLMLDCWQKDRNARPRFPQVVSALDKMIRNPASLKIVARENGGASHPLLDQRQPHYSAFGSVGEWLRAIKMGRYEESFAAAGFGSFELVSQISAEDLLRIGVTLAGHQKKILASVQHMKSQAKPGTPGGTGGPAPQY
# [15] = target: T4, Ephrin type-B receptor 4 (Homo sapiens); conditions: at 1 µM
# [16] = target: Receptor tyrosine-protein kinase erbB-2 (Homo sapiens) (UniProt P04626); conditions: at 0.1 µM
# [17] = target: Receptor tyrosine-protein kinase erbB-2 (Homo sapiens) (UniProt P04626); conditions: at 1 µM
# [18] = target: Receptor tyrosine-protein kinase erbB-4 (Homo sapiens) (UniProt Q15303); conditions: at 0.1 µM
# [19] = target: Receptor tyrosine-protein kinase erbB-4 (Homo sapiens) (UniProt Q15303); conditions: at 1 µM
# [20] = target: Tyrosine-protein kinase Fer (Homo sapiens) (UniProt P16591); conditions: at 0.1 µM;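 note: reported figures are averaged percent inhibition of FER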
# Tyrosine-protein kinase Fer (Homo sapiens), sequence (P16591 whole entry, looked up): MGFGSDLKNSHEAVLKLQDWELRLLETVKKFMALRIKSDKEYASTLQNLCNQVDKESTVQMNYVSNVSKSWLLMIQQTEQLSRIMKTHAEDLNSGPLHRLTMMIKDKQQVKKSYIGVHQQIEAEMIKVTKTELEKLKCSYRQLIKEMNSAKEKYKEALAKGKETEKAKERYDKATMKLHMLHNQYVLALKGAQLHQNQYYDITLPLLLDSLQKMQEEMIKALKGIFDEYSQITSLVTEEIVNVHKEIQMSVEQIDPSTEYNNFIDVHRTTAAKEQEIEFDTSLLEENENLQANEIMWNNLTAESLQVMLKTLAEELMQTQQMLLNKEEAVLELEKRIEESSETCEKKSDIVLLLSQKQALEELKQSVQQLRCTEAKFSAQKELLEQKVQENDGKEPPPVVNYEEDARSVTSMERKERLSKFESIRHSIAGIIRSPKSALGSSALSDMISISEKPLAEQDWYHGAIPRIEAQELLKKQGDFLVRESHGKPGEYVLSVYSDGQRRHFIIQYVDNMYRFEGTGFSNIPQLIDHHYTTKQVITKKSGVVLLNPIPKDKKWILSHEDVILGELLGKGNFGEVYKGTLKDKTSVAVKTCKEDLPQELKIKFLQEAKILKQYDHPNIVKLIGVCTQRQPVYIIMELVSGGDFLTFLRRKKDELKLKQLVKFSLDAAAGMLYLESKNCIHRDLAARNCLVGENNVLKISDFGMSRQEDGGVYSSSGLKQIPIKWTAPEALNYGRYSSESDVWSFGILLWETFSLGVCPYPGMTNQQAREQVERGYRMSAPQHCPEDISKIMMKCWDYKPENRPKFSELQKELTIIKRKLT
# Epidermal growth factor receptor (Homo sapiens), P00533 [T790M], sequence (P00533 whole entry T790M): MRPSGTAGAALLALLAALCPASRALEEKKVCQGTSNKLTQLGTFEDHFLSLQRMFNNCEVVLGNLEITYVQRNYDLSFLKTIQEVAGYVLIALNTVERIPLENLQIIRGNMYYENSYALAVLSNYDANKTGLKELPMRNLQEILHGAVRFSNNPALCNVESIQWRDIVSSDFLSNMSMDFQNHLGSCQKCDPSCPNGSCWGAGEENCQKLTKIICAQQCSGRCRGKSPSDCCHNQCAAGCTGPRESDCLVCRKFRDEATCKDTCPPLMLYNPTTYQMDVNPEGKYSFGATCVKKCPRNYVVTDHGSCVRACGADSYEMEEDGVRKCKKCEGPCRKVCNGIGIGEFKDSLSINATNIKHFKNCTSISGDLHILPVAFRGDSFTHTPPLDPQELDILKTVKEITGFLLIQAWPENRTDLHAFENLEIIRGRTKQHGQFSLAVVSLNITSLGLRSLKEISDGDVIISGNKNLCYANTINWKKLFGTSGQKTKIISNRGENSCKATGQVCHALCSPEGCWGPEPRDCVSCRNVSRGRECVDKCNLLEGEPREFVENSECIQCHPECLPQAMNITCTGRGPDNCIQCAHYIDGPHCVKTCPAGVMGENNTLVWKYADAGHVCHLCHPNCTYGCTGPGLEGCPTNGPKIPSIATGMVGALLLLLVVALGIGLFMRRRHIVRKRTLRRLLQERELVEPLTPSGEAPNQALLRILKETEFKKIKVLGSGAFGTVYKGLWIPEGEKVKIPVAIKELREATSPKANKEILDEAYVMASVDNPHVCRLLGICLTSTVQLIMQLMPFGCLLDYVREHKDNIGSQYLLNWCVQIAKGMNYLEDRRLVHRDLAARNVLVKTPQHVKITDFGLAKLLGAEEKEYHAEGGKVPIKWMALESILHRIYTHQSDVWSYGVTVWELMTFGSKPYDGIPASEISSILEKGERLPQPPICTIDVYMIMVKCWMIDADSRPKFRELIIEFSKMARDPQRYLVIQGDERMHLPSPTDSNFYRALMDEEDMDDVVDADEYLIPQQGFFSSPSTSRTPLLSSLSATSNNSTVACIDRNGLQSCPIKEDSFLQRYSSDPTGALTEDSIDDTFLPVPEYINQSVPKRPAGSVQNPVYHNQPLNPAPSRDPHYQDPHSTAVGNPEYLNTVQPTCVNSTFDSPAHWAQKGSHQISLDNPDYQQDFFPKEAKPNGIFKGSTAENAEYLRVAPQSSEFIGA
# Receptor tyrosine-protein kinase erbB-4 (Homo sapiens), sequence (Q15303 whole entry): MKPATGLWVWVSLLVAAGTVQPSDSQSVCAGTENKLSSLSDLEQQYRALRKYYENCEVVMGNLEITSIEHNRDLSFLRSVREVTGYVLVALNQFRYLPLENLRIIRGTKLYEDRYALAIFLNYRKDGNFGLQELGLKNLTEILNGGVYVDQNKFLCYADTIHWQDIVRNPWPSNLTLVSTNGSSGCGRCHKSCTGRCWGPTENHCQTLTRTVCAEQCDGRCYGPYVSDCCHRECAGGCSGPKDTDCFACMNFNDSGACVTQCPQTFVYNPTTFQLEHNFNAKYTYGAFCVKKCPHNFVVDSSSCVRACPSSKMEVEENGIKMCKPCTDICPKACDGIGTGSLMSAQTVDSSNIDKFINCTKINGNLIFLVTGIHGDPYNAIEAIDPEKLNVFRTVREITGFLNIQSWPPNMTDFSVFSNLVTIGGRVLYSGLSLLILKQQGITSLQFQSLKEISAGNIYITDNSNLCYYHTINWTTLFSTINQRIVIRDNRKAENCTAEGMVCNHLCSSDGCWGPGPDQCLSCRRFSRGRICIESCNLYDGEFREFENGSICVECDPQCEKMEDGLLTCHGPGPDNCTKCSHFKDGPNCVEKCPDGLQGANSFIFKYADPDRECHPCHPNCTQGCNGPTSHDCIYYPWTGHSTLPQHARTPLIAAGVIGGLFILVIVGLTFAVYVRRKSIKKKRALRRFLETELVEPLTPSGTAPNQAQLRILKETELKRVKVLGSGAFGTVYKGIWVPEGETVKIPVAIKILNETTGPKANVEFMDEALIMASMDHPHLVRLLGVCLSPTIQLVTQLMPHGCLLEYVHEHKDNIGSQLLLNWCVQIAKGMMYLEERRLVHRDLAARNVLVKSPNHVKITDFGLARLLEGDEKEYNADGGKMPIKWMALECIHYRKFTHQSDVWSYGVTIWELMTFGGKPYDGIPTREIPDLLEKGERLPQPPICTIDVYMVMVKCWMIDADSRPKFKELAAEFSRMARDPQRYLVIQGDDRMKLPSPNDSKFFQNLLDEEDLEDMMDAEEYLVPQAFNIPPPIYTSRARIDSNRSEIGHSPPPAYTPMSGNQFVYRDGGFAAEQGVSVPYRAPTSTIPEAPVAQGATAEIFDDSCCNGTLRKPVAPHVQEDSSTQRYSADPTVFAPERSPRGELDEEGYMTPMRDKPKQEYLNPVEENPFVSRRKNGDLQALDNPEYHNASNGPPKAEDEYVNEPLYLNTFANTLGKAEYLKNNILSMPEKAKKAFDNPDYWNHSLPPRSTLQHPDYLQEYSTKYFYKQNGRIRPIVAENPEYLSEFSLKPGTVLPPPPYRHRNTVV
# Ephrin type-A receptor 4 (Homo sapiens), sequence (P54764 whole entry): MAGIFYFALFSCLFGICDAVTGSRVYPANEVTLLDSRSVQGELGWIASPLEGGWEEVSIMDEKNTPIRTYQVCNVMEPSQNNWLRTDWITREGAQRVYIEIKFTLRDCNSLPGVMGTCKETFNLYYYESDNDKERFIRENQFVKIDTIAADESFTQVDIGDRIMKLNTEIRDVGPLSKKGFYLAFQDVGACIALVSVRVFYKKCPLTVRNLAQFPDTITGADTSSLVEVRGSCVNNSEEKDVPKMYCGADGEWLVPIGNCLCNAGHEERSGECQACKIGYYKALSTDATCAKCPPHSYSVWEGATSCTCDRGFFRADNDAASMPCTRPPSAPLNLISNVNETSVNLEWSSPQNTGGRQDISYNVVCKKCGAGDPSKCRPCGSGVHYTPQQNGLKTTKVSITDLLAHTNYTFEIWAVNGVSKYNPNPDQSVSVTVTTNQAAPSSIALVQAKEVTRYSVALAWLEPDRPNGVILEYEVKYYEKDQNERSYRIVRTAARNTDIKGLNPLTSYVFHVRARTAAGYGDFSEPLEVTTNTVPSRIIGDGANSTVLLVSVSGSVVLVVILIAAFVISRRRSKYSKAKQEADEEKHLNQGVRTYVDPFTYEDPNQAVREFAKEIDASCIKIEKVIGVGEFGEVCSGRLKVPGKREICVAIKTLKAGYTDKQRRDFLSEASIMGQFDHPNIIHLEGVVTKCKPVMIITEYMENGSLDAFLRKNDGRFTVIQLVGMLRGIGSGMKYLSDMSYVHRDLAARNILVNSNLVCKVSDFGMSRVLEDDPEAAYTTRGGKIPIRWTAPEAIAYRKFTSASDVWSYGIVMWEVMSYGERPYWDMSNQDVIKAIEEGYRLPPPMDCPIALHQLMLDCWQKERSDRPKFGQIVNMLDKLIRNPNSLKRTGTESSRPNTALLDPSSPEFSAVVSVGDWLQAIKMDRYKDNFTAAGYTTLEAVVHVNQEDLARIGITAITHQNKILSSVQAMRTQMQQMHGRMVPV
SMILES,inhibition [1] [%],inhibition [2] [%],inhibition [3] [%],inhibition [4] [%],inhibition [5] [%],inhibition [6] [%],inhibition [7] [%],inhibition [8] [%],inhibition [9] [%],inhibition [10] [%],inhibition [11] [%],inhibition [12] [%],inhibition [13] [%],inhibition [14] [%],inhibition [15] [%],inhibition [16] [%],inhibition [17] [%],inhibition [18] [%],inhibition [19] [%],inhibition [20] [%]
NC(=O)c1sc(-n2cnc3cc(C(F)(F)F)ccc32)cc1OCc1ccccc1Br,0.23,-0.11,-0.24,2.18,0.32,3.31,1.36,4.57,8.16,-4.03,4.29,1.68,3.79,0.19,1.65,3.19,4.72,5.4,14.4,2.82
COc1cc2c(cc1Nc1nc(Nc3ccsc3C(N)=O)c3cc[nH]c3n1)N(C(=O)CN(C)C)CCC2,55,29.8,77.5,1.21,-1.44,1.88,-0.28,0.13,4.13,-6.85,5.1,0.25,1.02,-2.11,1.55,-0.5,1.76,8.03,35.3,79.7
Nc1nonc1-c1nc2cnccc2n1C1CCCCC1,-2.94,-0.65,-0.53,-4.45,-4.85,-7.25,-1.98,-4.61,-3.51,-7.08,-8.8,-1.43,-4.08,-3.41,-1.63,-3.46,-1.33,-5.14,-5.19,-1.75
COc1cccc(COc2cc(-n3cnc4ccccc43)sc2C(N)=O)c1,-0.01,-1.88,-1.62,1.52,1.85,2.67,-0.49,-0.79,3.39,-2.9,0.89,0.5,2.27,-2.06,1.33,2.53,2.65,1.74,13.2,-2.66
NS(=O)(=O)c1ccc(-c2ccc3c(NC(=O)C4CC4)n[nH]c3c2)cc1,-0.38,-1.39,1.78,3,1.18,2.34,2.31,4.83,1.43,7.57,8.86,4.28,4.38,1.05,3.22,-0.2,0.41,8.86,7.66,-0.63
CCn1c(-c2nonc2N)nc2c(C#CC(C)(C)O)ncc(OCC3CCNCC3)c21,3.59,2.99,3.17,-2.64,-3.81,-0.49,-1.92,7.43,7.66,1.63,7.37,-0.37,-1.35,-3.5,-2.94,1.27,5.1,2.93,3.14,2.18
Fc1ccc(-c2ncn(C3CCNCC3)c2-c2ccnc(Oc3ccccc3)n2)cc1,2.3,-1.55,0.47,-5.61,-5.64,-1.44,-1.53,4.92,5.9,5.55,5.52,-0.53,-0.5,-4.2,1.66,9.4,10.7,10.8,15.3,1.63

# From ChEMBL document CHEMBL1961873, “Compounds: GSK PKIS; Assays: Nanosyn kinase panel” (2012)
